# Results: PubChem BioAssay AID720518 (National Center for Advancing Translational Sciences (NCATS), 2013)
# Inconclusive results are not listed. Calls of active or inactive are those of the source. Calls follow the shape of the full dose curve.
# Experiment: qHTS for Inhibitors of Cell Surface uPA Generation: Wild-type Protective Antigen (WT-PrAg) Counterscreen for Cherry-picked Compounds; also: 0% is about no effect
# Settings: cells, WT protective antigen toxicity counterscreen; series mostly up to 115 µM; activity (protection): at the top concentration
row,Compound,activity (protection)
1,Cc1ccc(N=C2SCCCN2C(=O)c2cccc(N3C(=O)CCC3=O)c2)cc1Cl,-1.92% (inactive)
2,C/C(=N\NC(=S)NC(C)C)c1ccc(Cl)s1,-1.3% (inactive)
3,Cc1cccc(CNc2ccc(C(CC(N)=O)NC(=O)c3cccc(Br)c3)cc2[N+](=O)[O-])c1 (centres undefined),0.204% (inactive)
4,O=C(O)c1ccccc1/C=N/NC(=S)NC1CCCCC1,0.478% (inactive)
5,CC(=O)c1ccc2c(c1)c1ccccc1n2CC(C)C,0.604% (inactive)
6,COc1ccc(N(C(C)C(=O)NN=C2CCCC2)S(C)(=O)=O)cc1 (centres undefined),0.768% (inactive)
7,CCCCCOC(=O)C1=C(C)NC(=O)NC1c1ccccc1 (centres undefined),0.914% (inactive)
8,COc1ccccc1NC(=O)N1C[C@@H]2C[C@@H](C1)c1cccc(=O)n1C2,0.274% (inactive)
9,CC(C)c1ccc(NC(=O)COc2ccc(S(=O)(=O)N3CCOCC3)cc2)cc1,0.0707% (inactive)
10,CCOC(=O)Cn1c(=O)cc(C)c2cccc(C)c21,5.3% (inactive)
11,O=C(Cn1cnc2c(OCc3ccccc3)ncnc21)NCCCN1CCCC1=O,-1.87% (inactive)
12,CN(CC(=O)NCCCn1ccnc1)S(=O)(=O)c1ccc(Cl)cc1,0.0947% (inactive)
13,Cc1ccc2cccc(OCCCOc3ccccc3CO)c2n1,1.21% (inactive)
14,COc1cccc(C2CC(c3ccc(C)cc3)n3ncnc3N2)c1 (centres undefined),0.394% (inactive)
15,Cc1c(NC(=O)C(C)OC(=O)CCC2CCCC2)c(=O)n(-c2ccccc2)n1C (centres undefined),0.713% (inactive)
16,CC1CC(C)(C)Nc2ccc(N=O)cc21 (centres undefined),-2.49% (inactive)
17,COc1ccc(C)cc1NC(=O)CSCc1cc(=O)n2c(C)csc2n1,0.0603% (inactive)
18,COC(C[C@H](O)[C@H](C)[C@@H](O)COCc1ccccc1)OC,-1.08% (inactive)
19,O=C(CN1CCCC1)Nc1cccc(Cl)c1Cl,1.89% (inactive)
